Compounds with a hit are over-represented: about 1.1% of the library has one in this group of screens.
Y pestis TopoI = inhibitors of Yersinia pestis topoisomerase I | Y. pestis Topo-I cleavage product accumulation, plate reader | activity, % at 10 µM | hit rate 0.064% among 360,000; in the data active = activity above about 50%, passing the limit was not always enough
PrPC TRFRET = inhibitors of human cell surface prion protein PrPC; hit rate 0.43% among 370,000; inhibition, % at 13.8 µM; AID 720596; P04156; TR-FRET read-out; in the data active = inhibition above about 24%; also: 0% = median of the test wells and 100% = reference compound wells
Vc quorum ag-1 = induces V. cholerae light production without autoinducers. hit rate 0.16% among 350,000. V. cholerae BH1578 lux reporter, luminescence, 6 h. activation, % at 18.7 µM. AID 588436; in the data active = activation mostly above about 9.7%, no sharp cut-off
CCHF vOTU inh = blocks the CCHF virus ovarian tumor domain protease | hit rate 0.55% among 370,000 | CCHFV vOTU protease, Pep-AMC fluorescence | inhibition, % at 11.5 µM; in the data active = inhibition above about 30%; also: 0% = vehicle wells with enzyme and 100% = no enzyme wells
Vc quorum ag-2 = induces V. cholerae light production without autoinducers; shares compounds with Vc quorum ag-1; V. cholerae BH1578 lux reporter, luminescence, 6 h; activation, % at 50 µM; 620 tested, under 10 active; call rule not given here
HeLa 24h tox = HeLa cell viability loss at 24 h; shares compounds with Vc quorum ag-1; CellTiter-Glo ATP luminescence; activity change, negative = cytotoxicity, % at 35 µM; 25 tested, under 10 active; AID 624140;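 active = signal drop with fitted half-maximal concentration at or below twice the highest valid dose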
The depositor's hits bear a star; i = inactive; x = not tested or not shown; + = active, no number.

SMILES	Y pestis TopoI	PrPC TRFRET	Vc quorum ag-1	CCHF vOTU inh	Vc quorum ag-2	others
CCOC(=O)c1sc(NC(=O)c2cccs2)cc1C	-8.0	0.5	x	-11.3	x
Nc1nc(SCc2nc3sc4c(c3c(=O)[nH]2)CCCC4)n[nH]1	-2.1	11.8	30.8*	3.5	0.9
Cc1cccc(OCC(=O)N(C)CCc2ccccn2)c1	-0.4	4.8	25.0*	8.8	0.3
CCOc1ccc2cc(C#N)c(SCC(=O)N3CCC(C)CC3)nc2c1	4.6	-2.0	14.3	-1.7	4.5
CC(=O)c1c(C)oc2c1C(=O)c1ccccc1C2=O	-7.0	-4.3	-3.1	11.1	x
Cc1ccc(CC(=O)NC2CCCC2)cc1	x	x	x	x	x	HeLa 24h tox=-4.6
O=C(NCCO)c1cccc(-c2cnc3c(Nc4cccc(OC(F)(F)C(F)F)c4)nccn23)c1	11.4	9.4	-0.6	13.9	x
COc1ccc(Cc2nn[nH]n2)cc1	-0.2	-2.1	7.6*	0.2	0.2
Cc1ccc(S(=O)(=O)N(C)c2ccc(OCC(=O)N3CCCCC3)cc2)cc1	7.3	4.7	12.5	3.2	1.6
CC(C)[C@H](NC(=O)c1ccccc1F)C(=O)NC1CCCCC1	4.7	-4.3	0.1	1.7	x
O=C(NCc1ccccc1F)C1CCC(CNS(=O)(=O)c2cccc3cccnc23)CC1 (stereo not drawn)	x	5.0	x	-5.3	x
COc1cc2c(c(OC)c1OC)C(c1ccc(C)cc1)CC(=O)O2 (stereo not drawn)	-0.8	2.1	18.3	0.7	0.8
COC(=O)c1ccccc1NC1=C/C(=N\S(=O)(=O)c2cccs2)c2ccccc2C1=O	-2.8	-14.1	-4.3	9.2	x
Cc1ccc(S(=O)(=O)n2c(N)nc3ccccc32)cc1	6.1	3.0	-0.7	8.0	x
O=C(NCC(F)(F)F)Nc1ncccn1	8.2	-1.6	15.4*	0.6	2.5
COc1ccc(S(=O)(=O)N2CCCCC2c2cc(C(=O)Nc3ccccc3)no2)cc1 (stereo not drawn)	-7.6	7.0	-0.4	17.8	x
CC(C)c1ccc(CNc2nnnn2C)cc1	-2.4	-12.2	x	9.6	i
O=C(COC(=O)c1ccc(Cl)cc1)NC1CCCCCC1	7.5	3.2	-1.4	2.1	x
CC(=O)c1ccc2c(c1)OCO2	-2.3	3.9	-0.6	3.9	x
Cc1ccc(OCc2nnc(SCC(=O)Nc3ccc4c(c3)OCO4)n2Cc2ccco2)cc1	x	22.8	x	10.3	x
Cc1cccc(N2CCN(C(=O)CSc3nnnn3C3CC3)CC2)c1C	7.0	0.8	0.0	0.9	x
O=C(CCN1C(=O)c2ccccc2C1=O)CN1CCOCC1	6.3	2.7	3.3	-8.5	x
Cc1ccc(C(=O)N/C(=C/c2cccs2)C(=O)NCCc2c[nH]c3ccccc23)cc1	12.5	-10.6	-0.4	-0.2	x
CCCCNCC1CCCO1 (stereo not drawn)	5.6	-1.8	-0.6	-7.9	x
COCc1c(C(=O)OCC(=O)NCCN2C(=O)CSC2=O)oc2ccccc12	-5.9	-2.4	-0.2	-6.1	x
SMILES	Y pestis TopoI	PrPC TRFRET	Vc quorum ag-1	CCHF vOTU inh	Vc quorum ag-2	others
COc1ccc(OCCSc2ccc(S(=O)(=O)N3CCCC3)cn2)cc1	43.0	10.3	i	2.5	x
CC(C)[C@H](CO)N(Cc1cccc(F)c1)c1nc(Nc2cccc(Cl)c2)c2ncn(C(C)C)c2n1	5.3	12.9	-0.9	16.5	x
CC1(C(=O)NS(=O)(=O)c2ccccc2Cl)CCN1C(=O)C1(c2ccccc2)CC1 (stereo not drawn)	-3.2	-8.8	i	-2.4	x
CCOC(=O)CNc1c(-c2ccc(Cl)cc2)nc2cnccn12	-11.6	-14.9	25.0*	-159.0	-0.1
CCc1nnc(NC(=O)c2ccc3ccccc3n2)s1	0.6	-2.1	-0.9	6.0	x
CCCC(=O)Nc1ccc(C(=O)Nc2nnc(COC)s2)cc1	0.7	5.8	-0.4	-4.2	x
COc1cc(N)c(C(=O)c2nccc3cc(OC)c(OC)cc23)cc1OC	7.9	-1.5	i	6.8	x
Cc1cc(C2(c3ccc(O)c(C)c3)OC(=O)c3ccccc32)ccc1O	-20.9	2.2	-0.7	-6.5	x
CN(C)C(=O)CCSc1nnc(-c2ccco2)o1	1.7	6.2	101.4*	-2.0	882.7
COc1ccc(NC(=O)COC(=O)c2ccc(-n3nc(C)cc3C)cc2)cc1OC	24.1	2.6	2.1	14.7	x
Nc1c(-c2ccc(Cl)cc2)nnn1-c1ccccc1	2.9	-4.9	0.9	4.6	x
Cc1cc2oc(=O)cc(CN3CCC(C)CC3)c2cc1Cl	2.0	-1.4	26.2*	4.5	4.0
CC[N+]1(C)CCC(=C2c3ccccc3CC(=O)c3sccc32)CC1 (stereo not drawn)	-1.8	-2.3	-0.2	-7.5	x

Compound activity as filed in PubChem.
